Results published in PubChem BioAssay AID1510 (The Scripps Research Institute Molecular Screening Center, 2009).
In all, about 220,000 compounds went through this assay and about 570 (0.26%) were called active. The sample as a whole holds a higher share of actives than the screen did. A number with no mark means an inactive call. No stated cut-off is given here; in the data, active means inhibition above about 29%; inactive means the rest.

Target: Sphingosine 1-phosphate receptor 4 (Homo sapiens) (UniProt O95977)
Experiment: blockers of human S1P4 receptor – cell-based, primary screen (AID 1510);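 further: 0% = wells stimulated with agonist and 100% = vehicle wells without agonist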
Settings: S1P4-expressing cells, antagonist mode, reporter read-out; at 4.98 µM; stronger effect = higher value

Sequence of Sphingosine 1-phosphate receptor 4 (Homo sapiens) (O95977 whole entry, looked up): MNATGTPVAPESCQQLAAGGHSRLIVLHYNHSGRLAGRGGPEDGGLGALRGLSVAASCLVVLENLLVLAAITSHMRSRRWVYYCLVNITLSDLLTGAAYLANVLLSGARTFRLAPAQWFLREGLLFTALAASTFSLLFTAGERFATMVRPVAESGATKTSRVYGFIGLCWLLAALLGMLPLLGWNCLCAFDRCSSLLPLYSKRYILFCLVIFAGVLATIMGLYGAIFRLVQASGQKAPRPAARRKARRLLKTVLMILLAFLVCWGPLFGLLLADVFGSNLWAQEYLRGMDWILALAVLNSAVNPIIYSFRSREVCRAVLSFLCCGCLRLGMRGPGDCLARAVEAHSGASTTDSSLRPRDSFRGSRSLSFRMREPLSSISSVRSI

Structure (SMILES)	inhibition
CNc1ccc(SC#N)cc1	30.8% (active)
CC(=O)Nc1ccc(S(=O)(=O)N2CCN(c3ccc([N+](=O)[O-])c(NCCN4CCOCC4)c3)CC2)cc1	-3.22%
Cc1nc2nc(SCC(=O)c3ccccc3)[nH]c2cc1Br	6.48%
Cc1coc2c(O)cc3c(c12)OC1(N2CCCCC2)C(=O)NCCCC31 (stereo not given)	9.33%
O=C(CSc1ncn[nH]1)Nc1nc(-c2cccc([N+](=O)[O-])c2)cs1	0.29%
C[C@H](NC(=O)OC(C)(C)C)c1nnc(SCC(N)=O)o1	-7.8%
Cc1nc2ccccc2n1CC(=O)N/N=C/c1cccs1	-34.3%
O=C1N(c2ccccc2)C(=Nc2ccccc2)SC12CC2	1.83%
COc1ccc(C(=O)NCc2nnc(SCCOc3ccccc3)n2C)cc1	-1.19%
COC(=O)c1ccccc1NC(=O)C1CCN(S(=O)(=O)c2cc(OC)ccc2OC)CC1	-24.9%
CCNC(=O)COC(=O)CCNC(=O)c1cccc(C)c1	-16.4%
O=C(Cc1ccc(-c2ccccc2)cc1)NC(c1ccccc1)c1ccccc1	-5.23%
CC(C)(C)C(=O)NCCCNc1ccc([N+](=O)[O-])cc1	4.36%
O=C(/C=C/c1ccc(Cl)cc1Cl)c1cccnc1	47.2% (active)
CCCCCC1CCC(c2nnc(SCC(C)=O)o2)CC1 (stereo not given)	-13.8%
O=C(CC(O)(C(F)(F)F)C(F)(F)F)Nc1ccc(Cl)c(Cl)c1	33.2% (active)
O=C(O)CSc1nccn1-c1cccc(Cl)c1	-14.5%
Cc1ccc(NC(=O)CC2C(=O)N(Cc3ccccc3)C(=S)N2NC(=O)c2cccc(F)c2)c(C)c1 (stereo not given)	6.19%
Cc1cc(C)n(-c2nnc(N3CCN(c4ccccc4)CC3)nn2)n1	9.76%
Cn1c(N)c(C(=O)COC(=O)c2cnc(Cl)c(Cl)c2)c(=O)n(C)c1=O	-6.76%
O=C(CCN1C(=O)C2C3C=CC(C3)C2C1=O)Oc1ccc2ccccc2c1 (stereo not given)	0.5%
COc1ccc(N2CCC(CNC(=S)Nc3c(C)cccc3C)C2)cc1 (stereo not given)	4.09%
O=S1(=O)CCC(NC(=S)SCc2ccccc2Br)C1 (stereo not given)	-3.75%
O=C(CSc1cccc[n+]1[O-])NCCCc1ccccc1	14.6%

Structure (SMILES)	inhibition
NC(=O)COC(=O)c1cc(S(=O)(=O)N2CCN(c3ccccc3)CC2)ccc1Cl	-4.86%
O=C(Nc1ccccc1)c1nnsc1S(=O)(=O)c1ccc(Cl)cc1	93.8% (active)
COc1cc(C(=O)N2C(=O)c3cccc(N)c3C2=O)cc(OC)c1OC	6.71%
COc1ccc(/C=N/NC(=O)Nc2ccc3nsnc3c2)c(OC)c1	9.36%
CC(=O)c1cc(C#N)c(N2CC(C)OC(C)C2)nc1C (stereo not given)	-33.6%
C/C(=N/O)c1ccc(N2C(=O)C3C4C=CC(C3C2=O)C2C3C(=O)N(c5ccc(/C(C)=N/O)cc5)C(=O)C3C42)cc1 (stereo not given)	-4.36%
O=C(/C=C/c1ccc(Cl)c([N+](=O)[O-])c1)c1ccc(O)cc1	46.2% (active)
O=C(Nc1ccccc1)OCc1cc(-c2ccc(Cl)cc2)on1	-6.25%
COc1ccc(CS(=O)/C(Cl)=C(/Cl)C(=O)Nc2ccc(OC)nc2)cc1 (stereo not given)	95.9% (active)
CN(C)CCNC(CC(=O)Nc1ccc(Cl)c(Cl)c1)C(=O)O (stereo not given)	0.14%
S=C(NCC1CCCO1)N1CCN(c2ccc(Cl)c(Cl)c2)CC1 (stereo not given)	4.85%
O=C(Nc1ccc(F)cc1)N1CCN(c2ccc(F)cc2)CC1	-44%
Nc1c(C(=O)O)cnn1-c1ccccc1	-7.33%
O=C(O)c1ccn(COc2ccc(Br)cc2)n1	3.75%
CC(=O)Nc1nonc1-c1nc2ccccc2n1Cc1ccccn1	-6.67%
CCOC(=O)c1sc(NC(=O)CSc2nc(O)c(Cc3ccccc3)c(=O)[nH]2)nc1C	-8.89%
CC(=O)N1CCN(S(=O)(=O)c2c(F)cc(F)c(Cl)c2F)CC1	6.68%
Cc1cc(=O)n2[nH]c(-c3sccc3-n3c(C)ccc3C)cc2n1	-27%
CC(=O)Oc1c(C(=O)c2nnc(C)o2)c(=O)n(Cc2ccccc2)c2ccccc12	-3.21%
O=C1c2cccc3c([N+](=O)[O-])ccc(c23)C(=O)N1CC1CCCO1 (stereo not given)	77.4% (active)
O=C(Nc1nnc(CCN2CCCCC2)s1)c1cccc(Cl)c1	6.03%
O=C(O)C1CC=CCC1C(=O)Nc1ccccc1C(=O)N1CCN(c2ccccc2)CC1 (stereo not given)	-6.52%
CCc1ccc(S(=O)(=O)NCC(O)COc2ccc(OC)cc2)cc1 (stereo not given)	2%
Cc1cccc(C(=O)Nc2ccccc2C(=O)NCc2cccnc2)c1	-7.4%

Structure (SMILES)	inhibition
Cc1cccc(N2CCN(C(=O)c3ccccc3NC(=O)C3CCCCC3C(=O)O)CC2)c1 (stereo not given)	-7.71%
O=C(Nc1nnc(C2COc3ccccc3O2)o1)c1ccc(F)cc1 (stereo not given)	-4.96%
O=C(NNC(=S)Nc1ccc(Br)cc1Cl)c1ccco1	-12.4%
CCOc1ccc2nc(C(=O)N3CCCC(C)C3)sc2c1 (stereo not given)	14.6%
Cc1nc([N+](=O)[O-])cn1CC(=O)Nc1ccc2c(c1)OCO2	-4.57%
O=C(C1CCN(S(=O)(=O)c2ccc(Br)s2)CC1)N1CCN(C2CCCCC2)CC1	-2.03%
O=C(CO/N=C/c1ccccc1O)NNC(=O)c1ccccc1Cl	-12.4%
COc1ccc(Nc2cc(Cl)ccc2C(=O)O)cn1	0.55%
CCN(CC)S(=O)(=O)c1ccc(C)c(NC(=O)COc2ccc(Br)cc2Cl)c1	-3.44%
COc1ccc(NC(=O)/C(Cl)=C(/Cl)S(=O)Cc2ccc(C)cc2)cn1 (stereo not given)	59.5% (active)
Cc1cc(-c2cccs2)nc(-n2cccc2)n1	-8.93%
O=C(Nc1ccc(Cl)cc1)Nc1ccc(C(=O)N2CCOCC2)cc1	6.4%
CCOc1ccc(NS(=O)(=O)c2ccc(C)c(C(N)=O)c2)cc1	-13.9%
NC(=O)N/N=C\c1cccs1	-18.6%
C=CCOCCN(C)C1=NS(=O)(=O)c2ccccc21	-5.99%
CC(=O)Nc1ccc(S(=O)(=O)Nc2nccc(/C=C/c3ccccc3F)n2)cc1	-21.4%
CC1CCCC(NC(=O)c2cccc(N3CCCC3=O)c2)C1C (stereo not given)	-7.04%
CCNC(=O)NNC(=O)C1CC(c2cccs2)=NO1 (stereo not given)	-2.29%
CCOC(=O)Cc1ncccc1C(=O)Nc1ccc(OC(F)(F)F)cc1	-25.3%
Cc1ccc2cc(/C=N/Nc3ccc(C(=O)O)cc3)c(Cl)nc2c1	4.36%
O=C(/C=C/c1ccc(Cl)c([N+](=O)[O-])c1)c1cccnc1	2.24%
O=C(/C=C/c1cccc([N+](=O)[O-])c1)NCCSCc1ccco1	-14.7%
Cc1cc(Nc2cccc(C)c2C)n2ncnc2n1	-10.4%
Cc1ccc(C(=O)Nc2sc(Cc3ccc4c(c3)OCO4)c(C)c2C(N)=O)cc1	-11.1%

Structure (SMILES)	inhibition
CC(C)N(C(=O)c1ccc(-c2ccccc2F)cc1)C(C)C	26.9%
CC(NCc1ccccc1OC1CCCC1)c1ccccc1 (stereo not given)	27.7%
CCc1c(C)nc2cc(-c3cccs3)[nH]n2c1=O	48.1% (active)
Cc1cc(C)cc(Oc2nc3c(C)cccn3c(=O)c2/C=C(\C#N)C(=O)NC2CCS(=O)(=O)C2)c1 (stereo not given)	-10.8%
CN1CCN(S(=O)(=O)c2cccc(C(=O)O)c2)CC1	-2.81%
O=C(O)CCC(=O)Nc1nc2ccc([N+](=O)[O-])cc2s1	-2.95%
CC(=O)Nc1ccc(S(=O)(=O)NC2(C(F)(F)F)C(=O)Nc3c2c(=O)[nH]c(=O)n3Cc2ccccc2)cc1 (stereo not given)	-16.6%
COc1cc(NC(=O)CN(C)S(=O)(=O)c2ccc3nc(C)sc3c2)cc(OC)c1	-2.8%
CC(C)C(C)(C#N)NC(=O)CSc1nncn1-c1ccccc1 (stereo not given)	-9.99%
O=C(CN1CCCCC1)Nc1ccccc1Cl	-3.07%
Nc1nonc1-c1nc2ccccc2n1Cc1ccc(F)cc1	38.9% (active)
CN(C)CCNC(=O)Cc1ccc([N+](=O)[O-])cc1	-16%
CC(=O)N1N=C(c2ccncc2)OC1(Cc1ccccc1)Cc1ccccc1	23.2%
FC(F)Oc1ccccc1NC(=S)Nc1cccc(Cl)c1Cl	5.26%
Cc1nc2cc3c(cc2s1)OCO3	-20.6%
O=C(Nc1ccccc1Cc1ccccc1)c1ccc2c(c1)SC1=NS(=O)(=O)CCN12	-10.9%
CCC(C)(C)C1CCC(=NNC(=O)c2ccc(Br)o2)CC1 (stereo not given)	-7.44%
Cc1ccc(COc2ccc(/C=N/NC(=O)CN3CCCCC3)cc2)cc1	-8.97%
CC(C)c1ccc(N2CCN(C(=O)c3ccccc3NC(=O)/C=C(\C(=O)O)c3ccccc3)CC2)cc1	96% (active)
O=C1c2cccc3cc(Br)cc(c23)C(=O)N1Nc1ccccc1	-15.2%
COc1ccccc1CNC(=O)Cn1c(=O)oc2cc(Cl)ccc21	0.8%
CCOc1ncccc1C(=O)N(C)CC(=O)Nc1ccc(F)cc1	-7.65%
CCc1c(C)nc2cc(C)[nH]n2c1=O	5.94%
